Screening results: PubChem BioAssay, National Center for Advancing Translational Sciences (NCATS)
Epigenetic reg = derepresses silenced GFP reporter in murine cells | Potency, µM (titrated, usually from 53.9 µM), hits mostly activators | murine LDR cells, GFP reporter derepression, 30 h | actives 0.2% (n = 280,000) | AID 1865; active = well fitted activation curve with a large enough effect; note: nearly all actives have a fitted effect of over 60% in size
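Reporter derepression read as number of fluorescent GFP-positive objects, 20-120 um in size, counted by laser-scanning cytometer. Mouse LDR line with an epigenetically silenced CMV-GFP locus; compound incubation 30 h, 37 C.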
D1 potentiator = human D1 dopamine receptor positive modulation | actives 0.036% (n = 360,000) | HEK293 TREx D1 cells, calcium flux, dopamine EC20 potentiation | P21728 | potentiation, % at 10 µM; in the data active = potentiation above about 30%
Target sequence (P21728 whole entry, looked up): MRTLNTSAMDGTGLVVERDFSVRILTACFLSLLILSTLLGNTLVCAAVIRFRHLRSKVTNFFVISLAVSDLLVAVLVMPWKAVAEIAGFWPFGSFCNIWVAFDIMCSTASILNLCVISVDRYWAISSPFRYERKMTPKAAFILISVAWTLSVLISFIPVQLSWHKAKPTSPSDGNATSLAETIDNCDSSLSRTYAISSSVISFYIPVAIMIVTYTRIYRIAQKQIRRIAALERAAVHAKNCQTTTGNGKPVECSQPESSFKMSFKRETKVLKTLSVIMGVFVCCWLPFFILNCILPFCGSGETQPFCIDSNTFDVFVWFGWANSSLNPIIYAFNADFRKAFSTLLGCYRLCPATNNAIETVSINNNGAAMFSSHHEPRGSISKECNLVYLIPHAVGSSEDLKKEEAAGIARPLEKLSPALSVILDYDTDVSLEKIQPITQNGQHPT
D1 antag = blocks dopamine activation of the human D1 receptor; P21728; HEK293 TREx D1 cells, calcium flux, dopamine EC80; hits give low values; activity change, negative = inhibition, % at 10 µM; actives 3.2% (n = 360,000); in the data active = activity change below about -30%
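Allosteric or orthosteric antagonism assessed as attenuation of the calcium response to EC80 dopamine, added 180 s after compound, in induced HEK293 Trex D1 cells loaded with no-wash calcium dye.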
TRHR agonist = TRH receptor (human) agonism; actives 0.18% (n = 360,000); TRHR cells, calcium flux fluo-8, FDSS agonist mode; activation, % at 2 µM; P34981
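Steps: seed TRHR cells overnight; add fluo-8 no-wash Ca dye, RT 30 min–1.5 h; record 10 s baseline; pin-transfer compounds; monitor fluorescence 1 cycle/s for the agonist window. Calcium increases flag candidate agonists.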
D1 ag = agonists of human D1 dopamine receptor; P21728; HEK293 T-REx D1 cells, calcium flux, agonist mode; activation, % at 2 µM; actives 1% (n = 360,000); AID 504660
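Agonism was scored from calcium flux recorded over 180 s (1 read/s) after pintool compound addition, following a 10-cycle baseline. Cells were inducible force-coupled HEK293 TREx D1, plated overnight at 30 C and loaded with no-wash calcium dye.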
TRHR enhancer = allosterically enhances the human TRH receptor; P34981; TRHR cells, fluo-8 calcium fluorescence, EC20 TRH enhancement; enhancement, % at 2 µM; actives 0.66% (n = 360,000); AID 493056; in the data active = enhancement above about 30%
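TRHR-expressing cells loaded with fluo-8 calcium dye were read kinetically (ex 480/em 530) during compound addition, then stimulated with an EC20 of TRH (10 nM final). Enhancement of the Gq-mediated intracellular calcium response was scored.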
Large screens that a line does not name were inactive. Shown are actives, neighbours in structure and some others; about 4.6% of the full set was active somewhere. Cut-off read from the data, not from the text of the source, unless noted: active = activation above about 30%; inactive = the rest.

Cc1csc(SCC(=O)Nc2ccc(C)c(F)c2)n1	D1 antag -39 (no result: Epigenetic reg)
CSc1ncc(CN2CCCCC2C(=O)Nc2ccc(Oc3ccccc3)nc2)cn1 (centres undefined)	D1 antag -31 (no result: Epigenetic reg)
COCc1cc(C)nc(OCC(=O)N/N=C/c2ccccc2)c1C#N	none
O=S(=O)(c1ccc(F)cc1)N1CCN(C(=S)NCc2ccccc2)CC1	D1 antag -31.4
NNC(=O)c1sccc1OCc1ccc(Cl)cc1Cl	D1 antag -32
Cc1c(C(=O)N2CCC(C(=O)Nc3ccc(F)cc3)CC2)sc2nc[nH]c(=O)c12	none
O=C(Nc1nnc(SCC(=O)N2CCOCC2)s1)C1CC(=O)N(c2ccc(F)cc2)C1 (centres undefined)	D1 antag -47 (no result: Epigenetic reg)
Cc1cccc(C(=O)OCC(=O)NC(=O)Cc2ccccc2)c1O	none (no result: Epigenetic reg)
CC(=O)Nc1ccc(S(=O)(=O)Nc2cccc3cccnc23)cc1	D1 antag -55 (no result: Epigenetic reg)
CCc1cccc(C)c1NC(=O)Cn1cc2c(n1)CCCCC2	none
Cc1cc(C)cc(N(CC(=O)NC2CCCC2)C(=O)CCC(=O)Nc2nc(C)cs2)c1	D1 ag 58 (no result: Epigenetic reg)
CCCCc1ccc(S(=O)(=O)Nc2ccc(C)c(NS(C)(=O)=O)c2)cc1	D1 antag -35
Cc1ccccc1S(=O)(=O)Nc1cccnc1	none
O=C(c1ccc(O)cc1)c1ccc(O)cc1O	none
CCOc1cc(CNCCc2ccc(S(N)(=O)=O)cc2)ccc1OCC(=O)NC(C)(C)C	none
CCOc1cccc(NC(=O)c2sc3nc(-c4ccc(F)cc4)ccc3c2N)c1	Epigenetic reg inconclusive
CN(C(=O)CSc1nnc(NC2CCCCC2)s1)C1CCS(=O)(=O)C1 (centres undefined)	none
Cc1ccc2c(c1)c1c3n2CCN(C(=O)CCl)C3CCC1 (centres undefined)	D1 antag -45 (no result: Epigenetic reg)
Fc1ccc(-c2nc(-c3cccs3)c(-c3cccs3)[nH]2)cc1	none
CN1CCN(S(=O)(=O)c2ccc(NC(=O)c3ccccc3Cl)cc2)CC1	D1 antag -33 (no result: Epigenetic reg)
O=C(Nc1nc(-c2cccs2)cs1)c1cccc(S(=O)(=O)N2CCCCCC2)c1	none
CC(=O)Nc1ccc(Nc2nnc(-c3ccc(C)c(S(=O)(=O)NCCO)c3)c3ccccc23)cc1	none (no result: Epigenetic reg)
CC(=O)Nc1ccc(S(=O)(=O)N2CCC(C(=O)Nc3nccs3)CC2)cc1	D1 antag -39 (no result: Epigenetic reg)
Cn1nc(C(=O)N2CCN(c3ccccc3F)CC2)c2c1-c1ccccc1SC2	D1 antag -34.8
Cc1oc2c(c1C(=O)Nc1ccc(Cl)cc1F)C1=NCCN1C=N2	none
Cc1ccc(-c2nnc(Nc3ccc(O)cc3)c3ccccc23)cc1S(=O)(=O)N1CCCCC1	TRHR enhancer 30
O=C(NC1CC(=O)N(c2ccc(F)cc2)C1)c1cc2ccccc2o1 (centres undefined)	none (no result: D1 antag)
Cc1ccccc1NC(=O)Cn1c([N+](=O)[O-])cnc1C	D1 antag -47.0
COCCn1nc2cc(C(=O)NCC34CC5CC(CC(C5)C3)C4)ccc2c1OC	D1 antag -32
CC1CCN(CCCCOc2ccc(C(C)(C)C)cc2)CC1	D1 ag 40.6 (no result: Epigenetic reg)
O=C(Cn1c(=O)c2ccccc2n(CC(=O)Nc2ccc(F)cc2F)c1=O)NCCc1ccccc1	Epigenetic reg inconclusive
Cc1ccc(C)c(N2CCN(CCCNC(=O)c3cnn(-c4ccccc4)c3C3CCN(C(=O)OC(C)(C)C)CC3)CC2)c1	D1 antag -42.4
COc1ccc(-c2nc3sc(CCNC(=O)C(=O)Nc4ccccc4C#N)c(C)n3n2)cc1	none (no result: D1 antag)
CCNc1c(NC(=O)c2ccccc2OCC)c(=O)oc2ccccc12	none
